Screens deposited in PubChem BioAssay by Broad Institute.
Hits are enriched below; roughly 2.8% of the tested compounds scored in any of these assays.
PAX8 reporter: PAX8 transcriptional activity inhibition; RMG-I TPO-luciferase reporter, SteadyGlo, 24 h; inhibition, % at 12.6 µM; 360,000 tested, 1.2% active; AID 652154;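 active = mean replicate inhibition at least 60% with every replicate also reaching 60%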;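 also: luciferase light reporting Pax8 driven TPO promoter activity; plate controls were median of neutral control wells for no effect and mitoxantrone controls for full effect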
NSD2 inh: inhibitors of human histone methyltransferase NSD2; O96028; NSD2 peptide methylation, AlphaScreen, 120 min; inhibition, % at 12.5 µM; 310,000 tested, 0.54% active; AID 743445; in the data active = inhibition above about 50%
Shn3 inh set2: reduces Shn3 3'UTR luciferase signal in osteoblasts. 360,000 tested, 0.52% active. inhibition, % at 12.5 µM. AID 588674. Clone20 osteoblast Shn3 3'UTR firefly luciferase, 24 h;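 active = mean inhibition of at least 75% with every replicate also reaching 75%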;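 also: 0% = median of neutral control wells and 100% = pilot-screen positive control compound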
N-glyco inh: blocks N-linked glycosylation in D54 reporter cells | D54 ERlucT glycosylation luciferase reporter, 24 h; percent of 100 nM tunicamycin response | reporter increase, % at 12.5 µM | 360,000 tested, 0.23% active | AID 588692;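 active = mean luciferase reporter signal, scaled so untreated is 0 and the glycosylation-blocking control 100, at or above a set limit in every replicate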;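 also: luciferase carries N-glycosylation sites so blocking glycosylation raises the light; 0% = median of neutral control wells and 100% = median of 100 nM tunicamycin wells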
EBV LMP1 NFkB: inhibitors of Epstein-Barr LMP1-induced NF-kappaB reporter | LMP1-induced NF-kappaB luciferase reporter cells, luminescence | inhibition, % at 12.5 µM | 350,000 tested, 0.69% active | AID 504558; in the data active = inhibition above about 41%;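 also: 0% = neutral control wells and 100% = reference inhibitor control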
Env fusion inh: inhibitors of HIV Env-mediated cell fusion. HeLa-JRFL Env/CEM21 cell fusion, luciferase. inhibition, % at 12.3 µM. 360,000 tested, 1.1% active;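 active = mean replicate inhibition score of at least 50 and every replicate individually at or above 50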;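 also: 0% = plate neutral controls and 100% = maraviroc near 300 nM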
Alpha artifact: AlphaScreen assay artifact in NSD2 counter-screen; AID 1053174; AlphaScreen artifact counterscreen, preloaded methylated H4 peptide; AC35, µM (series often up to 10 µM), for the others: at the top dose activity change, negative = signal loss; shares compounds with NSD2 inh; 1,500 tested, 9.4% active; call rule not given here
Numbers without * were called inactive; ? = inconclusive; nt = no result shown; [ ] = dose if it differs, or a comment.

SMILES	PAX8 reporter	NSD2 inh	Shn3 inh set2	N-glyco inh	EBV LMP1 NFkB	Env fusion inh	Alpha artifact
O=C(CCCN1C(=O)/C(=C\c2ccccc2)SC1=S)Nc1ccc(O)cc1C(=O)O	-7	24	6	2	-2	-16	nt
CCOc1ncccc1C(=O)Nc1ccc2c(c1)OCO2	-21	-1	-3	1	-4	-10	nt
O=C(C1CCCC1)N1CC(=O)N2[C@H](CO)[C@@H](c3ccc(Br)cc3)[C@@H]2C1	-24	nt	nt	nt	nt	nt	nt
CCOc1ccccc1N(CC(=O)NCCc1ccc(OC)c(OC)c1)S(=O)(=O)c1ccccc1	1	55*	11	-2	-4	9	0%
Cc1ccc(S(=O)(=O)N2CCCCC2)cc1C(=O)OCC(=O)N1c2ccccc2NC(=O)C1(C)C	-3	0	11	-6	0	?	nt
CC1CCC(C(C)C)C(OC(=O)COC(=O)c2cccn2C)C1 (stereo not drawn)	nt	8	-4	-2	5	nt	nt
C[C@H]1CN([C@@H](C)CO)C(=O)c2cc(NS(=O)(=O)c3ccc(F)cc3)ccc2O[C@@H]1CN(C)S(=O)(=O)c1ccc(F)cc1	-11	nt	nt	nt	nt	-96[16.7 µM]	nt
C[C@@H]1CN([C@H](C)CO)C(=O)c2cc(NC(=O)Cc3cn(C)c4ccccc34)ccc2O[C@@H]1CN(C)Cc1ccc(-c2ccccc2)cc1	nt	nt	nt	nt	nt	-1[16.7 µM]	nt
CCOc1ccc(-n2c(SCC(=O)N3CCCC3)nc3ccccc3c2=O)cc1	nt	1	nt	nt	nt	nt	nt
CCNC(=O)[C@@H]1[C@@H](CO)[C@@H]2Cn3c(ccc(-c4ccc(OC)cc4)c3=O)[C@H]1N2S(C)(=O)=O	4	nt	nt	nt	nt	nt	nt
CCC(=O)N1C[C@@H](C)[C@H](OC)CN(C)C(=O)c2ccc(NC(=O)C3CC3)cc2OC[C@@H]1C	5	nt	nt	nt	nt	nt	nt
O=C1/C(=C/c2cccs2)SC(=S)N1NS(=O)(=O)c1ccccc1	11	6	6	3	-10	6	nt
Fc1ccc(NC(=S)Nc2ccc3nccnc3c2)cc1	-3	105*	-23	2	-26	-1	-3%
C[C@H](CO)N1C[C@H](C)[C@@H](CN(C)Cc2ccccn2)Oc2cc(C3=CCCC3)ccc2S1(=O)=O	17	nt	nt	nt	nt	nt	nt
CN1c2ccccc2N(C)C1(C)c1cccc2ccccc12	2	18	10	2	0	14	nt
CCNC(=S)N(CCCN(CC)CC)Cc1cc2cc3c(cc2[nH]c1=O)OCO3	20	84*	-3	2	7	1	-7%
O=C(OCc1cnc(Cl)s1)c1cccs1	3	52*	-10	1	-4	-5	2%
CCN1CCN(CCCNC(=O)c2ccc3c(c2)NC(=O)/C(=C\c2cccc(C)c2)S3)CC1	3	51*	9	-11	-2	12	-5%
CCCOc1ccc(C(C)=O)cc1CC(C(N)=O)C(N)=O	nt	135*	0	0	-4	nt	2%
CCCCN(C)C(=O)C1CCN(Cc2cccc(OCc3ccccc3)c2)CC1	6	73*	9	-1	5	11	-7%
CC(C)C(=O)N[C@H]1CCC2C3CC=C4C[C@@H](O)CC[C@]4(C)C3CC[C@@]21C (stereo partly drawn)	13	0	-14	-3	-2	6	nt
C[C@@H]1CN([C@@H](C)CO)S(=O)(=O)c2ccc(C#CC3(O)CCCC3)cc2O[C@H]1CN(C)C(=O)c1cccnc1	3	nt	nt	nt	nt	nt	nt
CC(C(=O)Nc1ccc(O)cc1C(=O)O)N1C(=O)/C(=C\c2cccs2)SC1=S (stereo not drawn)	-9	83*	-2	0	-6	3	-5%
COc1cc(Br)c(C(=O)c2nccc3cc(OC)c(OC)cc23)cc1OC	7	99*	8	2	-4	-5	-5%
O=C(Nc1ccc(Cl)c(Cl)c1)N[C@@H]1CC[C@@H](CCn2cc(C3CCCC3)nn2)O[C@H]1CO	6	nt	nt	nt	nt	nt	nt
SMILES	PAX8 reporter	NSD2 inh	Shn3 inh set2	N-glyco inh	EBV LMP1 NFkB	Env fusion inh	Alpha artifact
CN1CCN(C2=C(Cl)C(=O)c3ccccc3C2=O)CC1	41	106*	73	-17	15	6	-3%
O=C(CSc1n[nH]c(-c2ccncc2)n1)Nc1ccc(Cl)c(Cl)c1	9	63*	-7	0	-6	5	0%
CCCC#Cc1ccc2c(c1)O[C@H](CN(C)Cc1ccccc1)[C@@H](C)CN([C@@H](C)CO)S2(=O)=O	6	nt	nt	nt	nt	7[16.7 µM]	nt
COc1ccc(CNC(=O)CN(c2ccc(C)cc2)S(=O)(=O)c2c(C)noc2C)cc1	-2	63*	8	-3	?	-1	-1%
CN(C)CCNc1nc(-c2ccco2)c2c(c1C#N)CC(C)(C)OC2	nt	127*	-10	0	2	-19	-1%
COC1=CC(=O)c2c(ccc3ncnc(N)c23)C1=O	104*	122*	97*	-20	83*	76*	3%
CCS(=O)(=O)c1ccc(OC)c(N=Nc2ccc(O)c3ncccc23)c1	50	6	40	5	-7	36	nt
N#CC1=C(N)OC2=C(C(=O)CCC2)[C@]12C(=O)N(CC(N)=O)c1ccccc12	nt	-4	-6	2	-4	nt	nt
O=c1c2ccccc2nc(COc2ccccc2)n1/N=C/c1ccc(O)c(O)c1	-28	65*	16	-6	-11	-14	-13%
Cc1c(N=C2C=C(Br)C(=O)C(Br)=C2)c(=O)n(-c2ccccc2)n1C	-17	30	8	3	2	-15	nt
CC(=O)N(C)C[C@H]1Oc2cc(-c3ccc(C#N)cc3)ccc2S(=O)(=O)N([C@H](C)CO)C[C@@H]1C	nt	nt	nt	nt	nt	8[16.7 µM]	nt
Cc1cccc(NCCNc2cccc(C)c2)c1	nt	56*	-18	-2	-9	-13	-4%
COc1cc(CCNC2=CC(=O)c3ncccc3C2=O)ccc1O	?	128*	21	-15	0	22	-3%
CCOC(=O)c1ccc(S(=O)(=O)N2CCN(c3ccccn3)CC2)cc1	-1	51*	16	-2	7	-1	-1%
COC1=CC(=O)c2nc(Cl)ccc2C1=O	107*	127*	98*	-18	nt	24	-2%
Nc1cc(=O)[nH]c(SCC(=O)Nc2ccc(Cl)c(Cl)c2)n1	-9	116*	-9	2	2	-52	0%
CC(=O)c1ccc(-n2c(-c3cc(-c4ccco4)[nH]n3)n[nH]c2=S)cc1	nt	59*	-9	1	7	nt	-6%
CCOC(=O)c1c(C)[nH]c(-c2csc(C)n2)c1C	-56	10	-24	0	0	-18	nt
O=C(NC(=S)NNC(=O)c1ccccc1O)c1ccccc1	-11	1	-11	3	4	6	nt
